Structures can show the parent of a compound that is named as a salt.
system: replication-induced senescent mouse newborn dermal fibroblasts (NBF); assay: relative cell viability of senescent cells (fraction); higher = less killing of senescent cells; settings: 1 µM; 3 days
Protocol: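 Replication-induced senescent newborn mouse skin fibroblasts (NBFs) in 24-well plates were treated with a Selleck FDA-approved drug library at 1 µM for 3 days.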

Structure (SMILES)	relative cell viability
C[C@H](Cc1cc2c(c(C(N)=O)c1)N(CCCO)CC2)NCCOc1ccccc1OCC(F)(F)F [Silodosin]	0.806
C[C@]12CC[C@@H]3c4ccc(O)cc4C[C@@H](CCCCCCCCC[S+]([O-])CCCC(F)(F)C(F)(F)F)[C@H]3[C@@H]1CC[C@@H]2O (stereo not given in full) [Fulvestrant]	0.971
Clc1ccc(C(c2ccccc2Cl)C(Cl)Cl)cc1 (stereo not given) [Mitotane]	1.16
CO[C@H]1C[C@@H]2CC[C@@H](C)[C@@](O)(O2)C(=O)C(=O)N2CCCC[C@H]2C(=O)O[C@H]([C@H](C)C[C@@H]2CC[C@@H](OC(=O)C(C)(CO)CO)[C@H](OC)C2)CC(=O)[C@H](C)/C=C(\C)[C@@H](O)[C@@H](OC)C(=O)[C@H](C)C[C@H](C)/C=C/C=C/C=C/1C	0.603
Cn1cnc2c(F)c(Nc3ccc(Br)cc3Cl)c(C(=O)NOCCO)cc21 [Selumetinib (AZD6244)]	0.897
O=C(/C=C/c1cccc(S(=O)(=O)Nc2ccccc2)c1)NO [Belinostat (PXD101)]	0.941
C#CCC(Cc1cnc2nc(N)nc(N)c2n1)c1ccc(C(=O)N[C@@H](CCC(=O)O)C(=O)O)cc1 (stereo not given in full) [Pralatrexate]	0.863
CC(C)NCC(O)COc1ccc(CCOCC2CC2)cc1 (stereo not given) [Betaxolol HCl]	1.1
COc1cc(Nc2c(C#N)cnc3cc(OCCCN4CCN(C)CC4)c(OC)cc23)c(Cl)cc1Cl [Bosutinib (SKI-606)]	0.0801
COc1cc2nccc(Oc3ccc(NC(=O)NC4CC4)c(Cl)c3)c2cc1C(N)=O [Lenvatinib (E7080)]	0.123
CCC(=O)OCC(=O)[C@@]1(OC(=O)CC)[C@@H](C)C[C@H]2[C@@H]3CCC4=CC(=O)C=C[C@]4(C)[C@@]3(F)[C@@H](O)C[C@@]21C [Betamethasone Dipropionate]	0.902
CO[C@H]1C[C@@H]2CC[C@@H](C)[C@@](O)(O2)C(=O)C(=O)N2CCCC[C@H]2C(=O)O[C@H]([C@H](C)C[C@@H]2CC[C@@H](O)[C@H](OC)C2)CC(=O)[C@H](C)/C=C(\C)[C@@H](O)[C@@H](OC)C(=O)[C@H](C)C[C@H](C)/C=C/C=C/C=C/1C [Rapamycin (Sirolimus)]	0.735
COc1cc2nc(N(C)CCCNC(=O)C3CCCO3)nc(N)c2cc1OC (stereo not given) [Alfuzosin HCl]	0.96
CCOc1cc2ncc(C#N)c(Nc3ccc(F)c(Cl)c3)c2cc1NC(=O)/C=C/CN(C)C [Pelitinib (EKB-569)]	1.01
CN(C/C=C/C#CC(C)(C)C)Cc1cccc2ccccc12 [Terbinafine]	0.403
CO[C@H]1/C=C/O[C@@]2(C)Oc3c(C)c(O)c4c(O)c(c5c(nc6cc(C)ccn65)c4c3C2=O)NC(=O)/C(C)=C\C=C\[C@H](C)[C@H](O)[C@@H](C)[C@@H](O)[C@@H](C)[C@H](OC(C)=O)[C@@H]1C [Rifaximin]	0.971
CCc1cc(C(N)=S)ccn1 [Ethionamide]	0.932
CC(=O)O[C@H]1C[C@@H]2CC[C@@H]3[C@H](CC[C@@]4(C)[C@H]3C[C@H]([N+]3(C)CCCCC3)[C@@H]4OC(C)=O)[C@@]2(C)C[C@@H]1N1CCCCC1 [Vecuronium Bromide]	1.08
CCCC(CCC)C(=O)O [Divalproex Sodium]	1.11
CN1CC(=O)N2[C@H](c3ccc4c(c3)OCO4)c3[nH]c4ccccc4c3C[C@@H]2C1=O [Tadalafil]	0.318

Structure (SMILES)	relative cell viability
COc1ccccc1OCC(O)CN1CCN(CC(=O)Nc2c(C)cccc2C)CC1 (stereo not given) [Ranolazine]	0.994
CC(=O)OCC(=O)NCCCOc1cccc(CN2CCCCC2)c1 [Roxatidine Acetate HCl]	0.897
O=c1[nH]cc(F)c(=O)[nH]1 [Fluorouracil (5-Fluoracil, 5-FU)]	0.0476
CCCC(CCC)C(=O)O [Valproic acid sodium salt (Sodium valproate)]	1.11
CC(C)OC(=O)C(C)(C)Oc1ccc(C(=O)c2ccc(Cl)cc2)cc1 [Fenofibrate]	1.06
O=C(O)CSCC(=O)NC1CCSC1=O (stereo not given) [Erdosteine]	0.979
COc1ccccc1OCC(O)CN1CCN(CC(=O)Nc2c(C)cccc2C)CC1 (stereo not given) [Ranolazine 2HCl]	0.773
Nc1nc2c(ncn2COC(CO)CO)c(=O)[nH]1 [Ganciclovir]	0.995
C[C@]12C=CC(=O)C=C1CC[C@@H]1[C@@H]2[C@@H](O)C[C@@]2(C)[C@H]1CC[C@]2(O)C(=O)CO [Prednisolone]	1.01
CO[C@H]1C[C@@H]2CC[C@@H](C)[C@@](O)(O2)C(=O)C(=O)N2CCCC[C@H]2C(=O)O[C@H]([C@H](C)C[C@@H]2CC[C@@H](OCCO)[C@H](OC)C2)CC(=O)[C@H](C)/C=C(\C)[C@@H](O)[C@@H](OC)C(=O)[C@H](C)C[C@H](C)/C=C/C=C/C=C/1C [Everolimus (RAD001)]	0.765
CN1CCC[C@@H]1CCO[C@](C)(c1ccccc1)c1ccc(Cl)cc1 [Clemastine Fumarate]	1.07
Nc1ccccc1NC(=O)c1ccc(CNC(=O)OCc2cccnc2)cc1 [Entinostat (MS-275)]	0.536
C=CC[N+]1([C@H]2C[C@H]3[C@@H]4CC[C@H]5C[C@H](O)[C@@H](N6CCOCC6)C[C@]5(C)[C@H]4CC[C@]3(C)[C@H]2OC(C)=O)CCCC1 [Rocuronium Bromide]	0.939
CC(=O)N[C@@H](CS)C(=O)O [Acetylcysteine]	0.834
Cc1ccc(C(=O)N(CCCN)[C@@H](c2nc3cc(Cl)ccc3c(=O)n2Cc2ccccc2)C(C)C)cc1	1.13
c1ccc(-c2ccc(C(c3ccccc3)n3ccnc3)cc2)cc1 (stereo not given) [Bifonazole]	0.877
CCN(CC)C(=S)SSC(=S)N(CC)CC [Disulfiram]	1.13
COCCc1ccc(OCC(O)CNC(C)C)cc1 (stereo not given) [Metoprolol Tartrate]	1.1
CC(C)(C)c1cc(C(C)(C)C)c(NC(=O)c2c[nH]c3ccccc3c2=O)cc1O [Ivacaftor (VX-770)]	0.533
CCCCC(=O)O[C@]1(C(=O)CO)[C@@H](C)C[C@H]2[C@@H]3CCC4=CC(=O)C=C[C@]4(C)[C@@]3(F)[C@@H](O)C[C@@]21C [Betamethasone Valerate]	1.15
